Reference: PubChem BioAssay AID1851 (National Center for Advancing Translational Sciences (NCATS), 2009)
Hit rate of the full screen: of about 16,000 compounds, about 2,600 (16%) were called active. About 20% were inconclusive and are not listed. Only a sample is shown. A number with no mark means an inactive call. Calls follow the shape of the dose curve; as a rule, active = well fitted curve in the direction sought with a large enough effect; inconclusive = small, poorly fitted or top-dose-only effect, or effect the other way; inactive = no such curve, though single readings can be large or run the other way.

Molecular target: Cytochrome P450 2D6 (Homo sapiens) (UniProt P10635)
Experiment: Cytochrome panel assay with activity outcomes
Conditions: recombinant CYP, pro-luciferin dealkylation, luminescence, p450-cyp2d6; series mostly up to 57.1 µM; activity, negative = inhibition: at the top concentration
% is scaled to controls: 0 for no effect and ±100 for the full control effect.

Chain of Cytochrome P450 2D6 (Homo sapiens) (P10635 whole entry, looked up): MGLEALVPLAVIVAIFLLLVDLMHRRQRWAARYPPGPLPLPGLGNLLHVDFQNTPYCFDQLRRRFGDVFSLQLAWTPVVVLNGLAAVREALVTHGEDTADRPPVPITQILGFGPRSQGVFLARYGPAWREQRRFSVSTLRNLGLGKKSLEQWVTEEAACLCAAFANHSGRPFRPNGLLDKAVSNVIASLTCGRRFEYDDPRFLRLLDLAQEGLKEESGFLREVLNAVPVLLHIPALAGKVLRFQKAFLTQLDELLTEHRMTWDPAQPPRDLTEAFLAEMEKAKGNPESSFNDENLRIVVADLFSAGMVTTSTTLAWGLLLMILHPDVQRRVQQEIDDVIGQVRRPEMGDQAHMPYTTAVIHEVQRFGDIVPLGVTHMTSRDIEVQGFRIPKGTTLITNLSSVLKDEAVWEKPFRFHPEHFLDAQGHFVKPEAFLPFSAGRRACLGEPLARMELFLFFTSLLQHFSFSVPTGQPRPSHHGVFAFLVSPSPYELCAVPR

| SMILES | AC50 | activity, negative = inhibition |
| --- | --- | --- |
| CCCC[C@H]1C[C@@H]1[C@@H]1N(P(=O)(c2ccccc2)c2ccccc2)[C@](CO)(c2ccccc2)CC12CC2 | 2510 nM (active) |  |
| CN(Cc1ccccc1)S(=O)(=O)c1ccc(OCC(=O)N2CCOCC2)cc1 |  | 8.83% |
| Cc1ccc(OCCNC(=O)c2cc(-n3cnnc3)ccc2Cl)cc1C |  | 29.2% |
| CCOC(=O)N1CCN(C(=O)c2ccc3c(=O)n(-c4ccc(OC)cc4)c(=S)[nH]c3c2)CC1 |  | -7% |
| Cc1ccc2nc(SCc3nnc(-c4ccccc4[N+](=O)[O-])o3)c(C#N)cc2c1 |  | -4.06% |
| C/C(=C\c1ccc(C(=O)O)cc1)c1ccc2c(c1)C(C)(C)CCC2(C)C | 12.6 nM (active) |  |
| Cc1c(Br)c([N+](=O)[O-])nn1C(C)C(=O)Nc1nccs1 (stereo not given) |  | -25.7% |
| CCCCn1c(SCc2c(C)noc2C)nc2cc(S(N)(=O)=O)ccc21 |  | -5% |
| COc1ccc(CC(=O)O/N=C(\N)Cc2ccc(OC)cc2)cc1 |  | 3% |
| Cc1cc2nc(-c3ccc(SCC(=O)N4CCc5ccccc54)nc3)[nH]c2cc1C |  | -4.65% |
| CC(C)C[C@H](NC(=O)[C@@H]1O[C@H]1C(=O)O)C(=O)NCCCCN=C(N)N |  | 13.8% |
| CN(C)C[C@H]1CCC2=C(C1=O)C(c1ccc(Cl)c(Cl)c1)C1=C(CC[C@H](CN(C)C)C1=O)O2 |  | -12.4% [at 11.4 µM] |
| CCOC(=O)c1ccc(Nc2nc(=O)c3cccnc3s2)cc1 |  | 14.5% |
| Cc1ccc(NC(=O)/C(=C/c2cccc([N+](=O)[O-])c2)NC(=O)C2CCCCC2)c(C)c1 |  | -22.1% |
| C[C@H]1O[C@@H](CC(=O)O)Cc2c1c(O)c1c(O)cc(-c3cc(=O)c4c(=O)c5c(c(=O)c=4c3=O)C[C@H](CC(=O)O)O[C@@H]5C)c(O)c1c2O |  | -3.88% [at 11.4 µM] |
| CC(C)(C)NC[C@@H](O)COc1ccccc1C1CCCC1 | 2510 nM (active) |  |
| COc1ccccc1NC(=O)[C@H](COCc1ccccc1)NC(=O)OC(C)(C)C |  | -16.4% |
| COc1ccc(-c2nc3cnc(N4CCN(C)CC4)nc3n(Cc3ccc(F)cc3)c2=O)cc1 |  | -1.05% |
| C[C@]12CC[C@H]3c4ccc(O)cc4CC[C@@H]3[C@H]1CC[C@@H]2OC(=O)CCC1CCCC1 |  | 1.36% [at 11.4 µM] |
| N[C@H](C(=O)O)c1ccc(C(=O)O)c(O)c1 |  | 6.68% |
| CNc1ccnc(-c2ccccc2CN(C)C)n1 | 39.8 nM (active) |  |
| COc1ccc2[nH]c(=O)c(NC(N)=S)nc2c1 |  | -33.1% |
| COCCNc1ccnc(-c2c(C)noc2C)n1 |  | 4.32% |
| CC(=O)N[C@@H](Cc1c[nH]c2ccccc12)C(=O)OCc1cc(C(F)(F)F)cc(C(F)(F)F)c1 |  | 17.4% |
| O=C(O)/C=C\C(=O)N1Cc2cc3ccccc3nc2C1 |  | -1.33% [at 11.4 µM] |

| SMILES | AC50 | activity, negative = inhibition |
| --- | --- | --- |
| CN1CCc2nc(N)nc(-c3nc(N)nc4c3CN(C)CC4)c2C1 |  | 8.94% [at 11.4 µM] |
| CCC(=O)Nc1nnc(C(C)(C)C)s1 |  | 1.82% |
| O=C(O)C1CCN(c2ncccn2)CC1 |  | 14.6% |
| COC(=O)C/C=C\[C@@H](C)[C@@H](/C=N\O[C@@H](C)CN1CCCCc2nc(C)c(C)cc21)NS(=O)(=O)c1ccc(C)cc1 |  | 2.33% [at 11.4 µM] |
| Nc1cc(Cl)ccc1Oc1ccccc1 |  | -14.5% |
| CCCC[C@H]1C[C@@H]1[C@@H]1N(P(=O)(c2ccccc2)c2ccccc2)C[C@@](O)(c2ccccc2)CC12CC2 | 15800 nM (active) |  |
| CCCNC(=O)OC[C@@H]1O[C@H](CCO/N=C(\C)CCN2CCc3nc(CC)c(CC)cc3C2)C=C[C@@H]1Oc1ccc(OC)cc1 |  | -13.6% [at 11.4 µM] |
| Cc1ccc(/C(O)=C2/C(=O)C(=O)N(CCCn3ccnc3)C2c2ccccn2)cc1 (stereo not given) |  | -9.78% |
| CO[C@@H]1COC(=O)[C@@H](CCSC)NC(=O)C/C=C\[C@@H](C)COC(=O)CCC[C@H]1C |  | 6.34% [at 11.4 µM] |
| O=P(O)(O)CCP(=O)(c1ccccc1)c1ccccc1 |  | 14.9% |
| CC(=O)OC1COC(N2CCc3cc([N+](=O)[O-])ccc32)C(OC(C)=O)C1OC(C)=O (stereo not given) |  | 27% |
| O=C1c2ccccc2C(=O)c2c(NC3CCCCC3)ccc(Nc3ccc(S(=O)(=O)O)cc3)c21 |  | -10.8% [at 11.4 µM] |
| O=C(c1cnccn1)N1CCC2(CC1)CN(c1ccncc1)C2 | inactive |  |
| CN(C)c1ncc2nc(-c3ccc(F)cc3)c(=O)n(Cc3ccc(F)cc3)c2n1 |  | 4.91% |
| CN(C)CCCN1c2ccccc2C(C)(C)c2ccccc21 | 3980 nM (active) |  |
| Cc1sc(NC(=O)C2C3CCC(O3)C2C(=O)O)c(C(=O)OC(C)C)c1-c1ccc(Cl)cc1 (stereo not given) |  | -1.24% |
| CC1(C)CCC(C)(C)c2cc(C(=O)Nc3ccc(C(=O)O)cc3)ccc21 |  | -18.8% |
| Cc1cc(C)nc(SCC(=O)Nc2ccccc2[N+](=O)[O-])n1 |  | -7.04% |
| O=S(=O)(N/N=C\c1cn(-c2ccccc2)nc1-c1ccccc1)c1ccccc1 | 112 nM (active) |  |
| COC(=O)N1CCC2(CC1)CCN(c1ncccn1)CC2 |  | 12.2% |
| CC12CCC(C(=O)Nc3ccccc3Br)(C/C1=N\O)C2(C)C (stereo not given) |  | 8.66% |
| O=S(=O)(c1ccccc1)N1CCC2(CCCN(C(c3ccccc3)c3ccccc3)C2)CC1 | 501 nM (active) |  |
| N[C@H](C(=O)O)c1nn[nH]n1 |  | 4.99% |
| O=S(=O)(c1ccccc1)N1CCC2(CC1)CN(C(c1ccccc1)c1ccccc1)C2 | 2510 nM (active) |  |
| COc1ccc(C(CNC(=O)c2cc(=O)[nH]c3ccccc23)N2CCCC2)cc1 (stereo not given) | 14100 nM (active) |  |
